{"source": "PubChem BioAssay AID624417", "about": "(National Center for Advancing Translational Sciences (NCATS), 2012)", "note": "About 6,400 (1.6%) of roughly 410,000 compounds were called active. A call without a number means that no potency is given here. Not shown: some 20% with an inconclusive outcome. This is one part of a sample in which actives are shown more often than they occur. Calls come from the whole dose curve; as a rule, active = well fitted inhibition curve with a large enough effect; inconclusive = small, poorly fitted or top-dose-only effect; inactive = no such curve, though single readings can be large or run the other way. Potency is the fitted concentration of half-maximal effect.", "data": [{"molecular_target": "Glucagon-like peptide 1 receptor (Homo sapiens) (UniProt P43220)", "sequence (P43220 whole entry, looked up)": "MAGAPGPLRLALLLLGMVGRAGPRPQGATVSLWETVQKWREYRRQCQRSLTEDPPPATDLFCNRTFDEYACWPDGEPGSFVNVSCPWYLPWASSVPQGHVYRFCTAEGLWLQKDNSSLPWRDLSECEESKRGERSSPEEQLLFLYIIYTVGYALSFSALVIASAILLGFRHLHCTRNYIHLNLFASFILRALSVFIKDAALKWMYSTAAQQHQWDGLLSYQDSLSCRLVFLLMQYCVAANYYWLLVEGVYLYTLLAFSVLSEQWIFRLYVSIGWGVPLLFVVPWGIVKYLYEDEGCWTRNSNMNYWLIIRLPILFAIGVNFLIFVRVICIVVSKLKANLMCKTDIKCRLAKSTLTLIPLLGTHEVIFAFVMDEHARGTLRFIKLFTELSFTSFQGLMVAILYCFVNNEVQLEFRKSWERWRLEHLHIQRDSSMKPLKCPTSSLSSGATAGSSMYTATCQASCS", "experiment": "qHTS of GLP-1 Receptor Inverse Agonists (Inhibition Mode); note: nearly all actives have a fitted effect of over 55% in size", "details": "HEK293 GLP-1R CRE-luciferase, luminescence, 24 h, GLP-1R form is constitutively active; series mostly up to 38.3 µM", "method_in_brief": "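HEK293 cells stably co-expressing a cAMP-responsive luciferase reporter and constitutively active GLP-1R were seeded, incubated 12 h, then exposed to compounds for 24 h at 37 C. Luminescence was read 12 min after detection reagent; inverse agonists lower signal.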", "values": [{"smiles": "O=C(O)C1=C(C(=O)O)C2CCC1C2", "Potency": "inactive"}, {"smiles": "O=C(c1ccc(Cl)cc1)c1ccc(OCC(O)CN2CCCCC2)cc1", "note": "(stereo not drawn)", "Potency": "5.01 µM (active)"}, {"smiles": "O=C(NCCCN1CCN(c2ccc(F)cc2)CC1)Nc1ccc([N+](=O)[O-])cc1", "Potency": "11.2 µM (active)"}, {"smiles": "CCCCn1nnnc1C(c1ccccc1)N1CCN(c2ccccc2OC)CC1", "note": "(stereo not drawn)", "Potency": "inactive"}, {"smiles": "O=C(Cn1c(=O)nc(-c2ccccc2)c2cc(Cl)ccc21)NCc1ccc(Cl)cc1", "Potency": "inactive"}, {"smiles": "COc1ccccc1N(C)S(=O)(=O)c1ccc(C(=O)NC2CCCCCC2)cc1", "Potency": "10 µM (active)"}, {"smiles": "CCOC(=O)N1CCN(C(=O)C[C@@H]2C[C@@]3(C(=O)OC)CC(C)(C)CC=C3N(Cc3ccco3)C2=O)CC1", "Potency": "inactive"}, {"smiles": "CC(=O)NCCNC(=O)c1cc(-c2cccc3ccccc23)nc2ccccc12", "Potency": "inactive"}, {"smiles": "CCOC(=O)[C@]12CCCC=C1N(CCC1=CCCCC1)C(=O)[C@H](CC(=O)NCCCOC)C2", "Potency": "inactive"}, {"smiles": "CCN(CC(=O)Nc1cc(Cl)ccc1C)C(=O)CSCc1ccccc1", "Potency": "12.6 µM (active)"}, {"smiles": "CCNC(=O)C1(C)CCN(Cc2ccc(C(=O)OCC)o2)C1", "note": "(stereo not drawn)", "Potency": "inactive"}, {"smiles": "OC[C@H]1O[C@@H](c2nc(-c3nc(-c4ccc(F)cc4)no3)cs2)[C@H](O)[C@@H](O)[C@H]1O", "Potency": "inactive"}, {"smiles": "CCOC(=O)C1(C)CCCN(C(=O)c2ccc(F)c(Cl)c2)C1", "note": "(stereo not drawn)", "Potency": "inactive"}, {"smiles": "Cc1ccc(Cl)cc1NC(=O)CSc1nc2ccccc2nc1Cc1ccccc1", "Potency": "inactive"}, {"smiles": "COc1ccccc1C(CNC(=O)c1ccc(C)c(S(=O)(=O)N2CCCCC2)c1)N(C)C", "note": "(stereo not drawn)", "Potency": "inactive"}, {"smiles": "CCc1nc2ccc(C(=O)N(C)Cc3ccco3)cn2c1N(C)C(=O)Cc1ccccc1", "Potency": "inactive"}, {"smiles": "Cc1cccc(NC(=S)NCCc2ccc(Cl)cc2)c1C", "Potency": "5.62 µM (active)"}, {"smiles": "CC(Nc1nc(N2CCN(CCO)CC2)nc2ccccc12)c1ccccc1", "note": "(stereo not drawn)", "Potency": "4.47 µM (active)"}, {"smiles": "COc1ccc(C(=O)NCC2CCCO2)cc1S(=O)(=O)NCc1ccc(Cl)cc1", "note": "(stereo not drawn)", "Potency": "inactive"}, {"smiles": "CC(C)C[C@H]1CN([C@@H](Cc2ccccc2)CN2CCC[C@@H]2CN2C(=O)C(=O)NC[C@@H]2Cc2ccc(O)cc2)C(=O)C(=O)N1CCc1ccccc1", "Potency": "inactive"}, {"smiles": "COCCNC(=O)C1CCCN(Cc2ccccc2Cl)CC1", "note": "(stereo not drawn)", "Potency": "inactive"}, {"smiles": "CC1C(=O)N(Cc2cn(CC3CCCCC3)nn2)CCS(=O)(=O)N1Cc1ccc(-c2cccc(N(C)C)c2)cc1", "note": "(stereo not drawn)", "Potency": "inactive"}, {"smiles": "CCCCn1c(CN2CCN(CCO)CC2)nc2ccccc21", "Potency": "inactive"}, {"smiles": "O=S(=O)(c1ccccc1)N1CCc2ccccc21", "Potency": "inactive"}, {"smiles": "CCN(CC(=O)Nc1cc(Cl)ccc1C)C(=O)Cn1c(=O)cnc2ccccc21", "Potency": "inactive"}, {"smiles": "CN1OC[C@@H]2CN(S(=O)(=O)c3cccc(C(F)(F)F)c3)[C@H](c3ccc(-c4cc5ccccc5o4)cc3)C[C@@H]21", "Potency": "inactive"}, {"smiles": "C[C@@H]1C(c2ccc(F)cc2)=NN(c2ccc(Br)cc2)[C@H]1C(=O)N1CCOC1=O", "Potency": "10 µM (active)"}, {"smiles": "CC(C)C1Cc2[nH][nH]c(=O)c2C(c2ccc(Cl)cc2)O1", "note": "(stereo not drawn)", "Potency": "inactive"}, {"smiles": "CN(C)CCCN(C(=O)c1ccc(S(=O)(=O)N2CCCCCC2)cc1)c1nc2ccc(Br)cc2s1", "Potency": "3.55 µM (active)"}, {"smiles": "O=C1CCC(C(=O)OCC(=O)Nc2ccc(OC(F)F)cc2)=NN1", "Potency": "inactive"}, {"smiles": "CSc1ncnc2c1ncn2CCCNCC(C)c1ccccc1", "note": "(stereo not drawn)", "Potency": "inactive"}, {"smiles": "COc1ccc([C@H]2CC(=O)C[C@@H](CCn3cc(CC4CCCC4)nn3)O2)cc1", "Potency": "inactive"}, {"smiles": "CCCCNC(=O)N(O)C1N(/N=C/c2ccccc2O)C(=S)SC1(C)C", "note": "(stereo not drawn)", "Potency": "11.2 µM (active)"}, {"smiles": "C[C@@H]1CC2=C(C(=O)OC(C)(C)O2)[C@@H](C2CC2)O1", "Potency": "inactive"}, {"smiles": "COc1ccc(-c2sc3ccccc3c2-c2ccc(OCCN3CCOCC3)cc2)cc1", "Potency": "inactive"}, {"smiles": "C[C@H](CO)N1C[C@H](C)[C@@H](CN(C)C(=O)C2CCCCC2)OCc2cnnn2CCCC1=O", "Potency": "inactive"}, {"smiles": "Cc1cn([C@H]2C[C@H](O)[C@@H](/C=C/C(=O)NCCCc3ccccc3)O2)c(=O)[nH]c1=O", "Potency": "inactive"}, {"smiles": "CCc1cccc(NC(=O)CN(c2ccc(C)c(C)c2)S(=O)(=O)c2ccsc2C(=O)OC)c1", "Potency": "inactive"}, {"smiles": "CCCS(=O)(=O)NC(=O)C1(C)CCCN(C(=O)c2cc(C)on2)C1", "note": "(stereo not drawn)", "Potency": "inactive"}, {"smiles": "CC(=O)Nc1ccc(NC(=O)c2cc3sccc3n2Cc2ccc(F)cc2)cc1", "Potency": "inactive"}, {"smiles": "O=C(CSc1nc(Nc2ccccc2)nc(N2CCOCC2)n1)Nc1cc(Cl)ccc1O", "Potency": "5.62 µM (active)"}, {"smiles": "CC1(C(=O)Nc2ccc3c(c2)OCCO3)CSCC(=O)N1CCOc1ccccc1", "note": "(stereo not drawn)", "Potency": "inactive"}, {"smiles": "Cc1ccc(-n2ncc3c2CCCC3NC(=O)c2cnccn2)cc1C", "note": "(stereo not drawn)", "Potency": "inactive"}, {"smiles": "COc1ccc(/C=N/Nc2ncnc3sc4c(c23)CCCC4)cc1O", "Potency": "10 µM (active)"}, {"smiles": "CCc1ccc([C@@H]2CC(=O)[C@@H]3CN(S(=O)(=O)c4ccc(C)cc4)[C@H](c4ccc(Cl)cc4)C[C@@H]3N2S(=O)(=O)c2ccc(C)cc2)cc1", "Potency": "inactive"}, {"smiles": "COCCN(CCOC)S(=O)(=O)c1ccc(/C(O)=C(\\C#N)c2nc3ccccc3[nH]2)cc1", "Potency": "inactive"}, {"smiles": "COc1cc(C=NC2CCCCC2)ccc1O", "Potency": "inactive"}, {"smiles": "CCc1ccccc1OCC(=O)Nc1nnc(C2CC2)s1", "Potency": "inactive"}, {"smiles": "CN(Cc1ccccc1)C(=O)CCC1CCN(C(=O)c2ccco2)CC1", "Potency": "inactive"}, {"smiles": "Cc1noc(C)c1S(=O)(=O)N(C)C[C@H]1OCCCC[C@@H](C)Oc2ccc(NC(=O)CCCN(C)C)cc2C(=O)N([C@H](C)CO)C[C@@H]1C", "Potency": "inactive"}, {"smiles": "CC1Cc2ccccc2N1S(=O)(=O)c1cccc(C(=O)NCC(c2ccco2)N2CCCC2)c1", "note": "(stereo not drawn)", "Potency": "10 µM (active)"}, {"smiles": "Cc1cccc([C@@H]2[C@@H]3C(=O)N(Cc4ccccc4)C(=O)[C@@H]3[C@]3(Cc4ccc(Cl)cc4)C(=O)N(c4cccc(Cl)c4)C(=O)N23)c1", "Potency": "inactive"}, {"smiles": "O=C(c1cc2sccc2n1Cc1ccc(F)cc1)N1CCc2ccccc21", "Potency": "5.01 µM (active)"}, {"smiles": "CC(C)CCC(=O)Nc1cc(S(=O)(=O)N2CCOCC2)ccc1N1CCCC1", "Potency": "inactive"}, {"smiles": "O=C(NCc1ccccc1)C1c2ccccc2OCC(=O)N1C1CC1", "note": "(stereo not drawn)", "Potency": "inactive"}, {"smiles": "Cc1ccc(-c2nc3c(C)cc(Br)cn3c2Cc2ccccc2)cc1", "Potency": "inactive"}, {"smiles": "COc1ccc(-c2ccc3c(c2)C2CC3CCN2CCC#N)cc1", "note": "(stereo not drawn)", "Potency": "inactive"}, {"smiles": "CCNC(=O)C1(C)CCCN(Cc2noc(-c3ccccc3OC)n2)C1", "note": "(stereo not drawn)", "Potency": "inactive"}, {"smiles": "CCOC(=O)[C@]12CCC=C1N(Cc1ccco1)C(=O)[C@H](CC(=O)N1CCSCC1)C2", "Potency": "inactive"}, {"smiles": "Cc1ccc(S(=O)(=O)NCCC(=O)Nc2cccc(S(N)(=O)=O)c2)cc1C", "Potency": "inactive"}, {"smiles": "CC(=O)Nc1ccc(NC(=O)C2CCCN2S(=O)(=O)c2cccc(C(F)(F)F)c2)cc1", "note": "(stereo not drawn)", "Potency": "inactive"}, {"smiles": "CCOC(=O)C1=C(C)Nc2nc3ccccc3n2C1c1cccs1", "note": "(stereo not drawn)", "Potency": "inactive"}, {"smiles": "CCC(C)CN1C(=O)CN(S(C)(=O)=O)CC1(C)C(=O)Nc1ccc2c(c1)OCCO2", "note": "(stereo not drawn)", "Potency": "inactive"}, {"smiles": "COC(=O)CN(c1nc(C)c(Cl)c(OC)n1)S(=O)(=O)c1ccc(C)cc1", "Potency": "10 µM (active)"}, {"smiles": "COc1ccc(CCNC(=O)C(=O)NCC2CCCN2S(=O)(=O)c2cccs2)cc1OC", "note": "(stereo not drawn)", "Potency": "inactive"}, {"smiles": "CCc1cccc(NC(=O)CCNS(=O)(=O)c2cccc3nonc23)c1", "Potency": "inactive"}, {"smiles": "COc1c(C)cc(C(O)c2ncc(-c3cccc(C(F)(F)F)c3)[nH]2)cc1C", "note": "(stereo not drawn)", "Potency": "12.6 µM (active)"}, {"smiles": "COc1ccc(-c2ccc(CN3C(CC(C)C)C(=O)N(Cc4cn(CC5CCCCC5)nn4)CCS3(=O)=O)cc2)cc1", "note": "(stereo not drawn)", "Potency": "10 µM (active)"}, {"smiles": "Fc1ccc(-c2ccc(CNCc3ccccn3)o2)cc1Cl", "Potency": "inactive"}, {"smiles": "O=C(C[C@H]1CC[C@H]2[C@@H](COC[C@H](O)CN2C(=O)c2ccccn2)O1)N1CCN(c2ccccc2)CC1", "Potency": "inactive"}, {"smiles": "CCCN(CC(=O)Nc1ccccc1C)C(=O)c1ccc2[nH]c3c(c2c1)CC(C)CC3", "note": "(stereo not drawn)", "Potency": "5.62 µM (active)"}, {"smiles": "CCc1nc2c(OCc3ccc(F)c(F)c3)cccn2c1N(C)C(=O)c1ccco1", "Potency": "inactive"}, {"smiles": "O=C(OCc1cc(=O)n2ccsc2n1)C1(c2ccc(Cl)cc2)CC1", "Potency": "inactive"}, {"smiles": "CC(=O)Nc1ccc(C=Cc2ccc([N+](=O)[O-])cc2)cc1", "Potency": "inactive"}, {"smiles": "Cc1noc(C)c1NC(=O)N(C)C[C@@H]1Oc2cc(Br)ccc2S(=O)(=O)N([C@@H](C)CO)C[C@H]1C", "Potency": "inactive"}, {"smiles": "OC[C@@H]1CN(Cc2ccc(F)cc2)C[C@H](n2cnc3c(NC4CCCC4)ncnc32)O1", "Potency": "inactive"}, {"smiles": "O=C(Nc1ccc2c(c1)OCCO2)C1c2ccccc2OCC(=O)N1Cc1ccccn1", "note": "(stereo not drawn)", "Potency": "inactive"}, {"smiles": "O=C(NN=Cc1ccccc1O)NN=Cc1ccccc1O", "Potency": "inactive"}, {"smiles": "Cc1cccc(C)c1NC(=O)C(c1cccc2ccccc12)n1c(=O)c(-c2ccco2)nc2ccccc21", "note": "(stereo not drawn)", "Potency": "inactive"}, {"smiles": "CC1=C(C(=O)N2CCOCC2)CC(CC(=O)NCc2cccs2)C(=O)N1CCCN1CCCC1=O", "note": "(stereo not drawn)", "Potency": "inactive"}, {"smiles": "CCC1OC(C2CC2)CC2=C1C(=O)OC(C)(C)O2", "note": "(stereo not drawn)", "Potency": "inactive"}, {"smiles": "CC(C)(C)C(=O)COC(=O)c1cc(S(=O)(=O)N2CCCCC2)ccc1N1CCOCC1", "Potency": "inactive"}, {"smiles": "CCNC(=O)CCc1nc(-c2ccc(C)cc2)no1", "Potency": "inactive"}, {"smiles": "CCNC(=O)C1CCCN(C(=O)c2ccc(OC)cc2OC)CC1", "note": "(stereo not drawn)", "Potency": "inactive"}, {"smiles": "CCC(=O)Nc1ccc(C(=O)N2CCN(C(=O)c3ccco3)CC2)cc1", "Potency": "inactive"}, {"smiles": "CC(C)C[C@@H]1COc2cc(N3CCC[C@@H]3CO)ccc2S(=O)(=O)N1", "Potency": "inactive"}, {"smiles": "CCOC(=O)N1CCN(C(c2ccnc3ccccc23)c2nnnn2-c2c(C)cccc2C)CC1", "note": "(stereo not drawn)", "Potency": "inactive"}, {"smiles": "CCOc1cccc(C(=O)Nc2cnn(Cc3ccccc3)c2)c1", "Potency": "10 µM (active)"}, {"smiles": "C=CCOC(=O)c1ccccc1C(=O)OCC=C", "Potency": "inactive"}, {"smiles": "CCCCNC(=O)C[C@@H]1C[C@@]2(C(=O)OCC)CCC=C2N(Cc2ccco2)C1=O", "Potency": "inactive"}, {"smiles": "COc1cccc(NC(=O)N(C)C[C@@H]2Oc3ncc(Br)cc3C(=O)N([C@@H](C)CO)C[C@H]2C)c1", "Potency": "inactive"}, {"smiles": "CN(c1ccc(OCC(=O)O)cc1)S(=O)(=O)c1ccc2ccccc2c1", "Potency": "inactive"}, {"smiles": "CCOc1ccc(Cl)cc1-c1cc(C(=O)NCc2cccs2)[nH]n1", "Potency": "inactive"}]}]}
